# The sample as a whole holds a higher share of hits than the screen did.
# RBX1-CUL1 inh: blocks human RBX1-Cullin-1 di-ubiquitin formation | inhibition, % at 10 µM | P62877+Q13616 | in vitro K48 di-Ub FRET, acceptor:donor ratio, 45 min | actives 0.6% (n = 140,000); in the data active = inhibition above about 25%
# * marks the source's active call; other numbers are inactive results.
SMILES,RBX1-CUL1 inh
Cc1nn(C(=O)C23CC4CC(CC(C4)C2)C3)c(C)c1Sc1ccc(Br)cc1,-2
COc1cc(/C=C2/C(=O)N(c3ccccc3)N=C2C)ccc1OCc1ccc(F)cc1,10
O=c1/c(=C\c2cc3c(cc2[N+](=O)[O-])OCO3)sc2n1C(c1cccs1)C1=C(N=2)c2ccccc2CC1 (stereo unspecified),-7
CC(C)(CN1CCCCCC1=O)C(O)C(=O)NC1CCCCC1 (stereo unspecified),-2
COc1ccc(-c2nc3c(c(SCC(=O)Nc4ccccc4OC)n2)Cc2cccc(C)c2O3)cc1,3
COc1ccc(C(=O)Oc2ccccc2)cc1OC,-15
CC(=O)Oc1c(/C=C(\C#N)C(N)=O)[nH]c2ccccc12,47*
Cc1ccc(N2NC(=O)/C(=C/c3ccc(F)cc3)C2=O)cc1Cl,50*
COc1cc(/C=C2/C(=O)NN(c3ccc(Cl)cc3)C2=O)ccc1OCc1ccc(F)cc1,0
COc1ccc(-c2cc(C(F)(F)F)n3nc(C(=O)N=C4C(=O)N(c5ccccc5)N(C)C4C)cc3n2)cc1 (stereo unspecified),2
O=S(Cc1ccccc1Cl)c1nc(Cl)ns1 (stereo unspecified),30*
CC(=O)c1c(=O)n(O)cc2ccccc12,91*
O=C(N/N=C/c1ccc(F)cc1)c1cc2c(ccc3ccccc32)o1,13
O=C1C=CC2(c3ccccc3-c3ccccc32)S(=O)(=O)C1,61*
CN1C(=O)/C(=C/c2ccc(N3CCCC3)cc2)C(=O)NC1=S,13
CN(C)/C=C1\C(=O)N(c2c(Cl)cccc2Cl)c2cc(C=C(C#N)C#N)ccc21,34*
CC(=O)Cc1ccccc1/C=C1\OC(=O)c2ccccc21,8
Cc1cccc(-n2ccnc2[C@@H]2C[C@H]3CN(c4ccccc4)C(=O)[C@]34CCCN24)c1,-1
CC(=O)N(C)C1=C(N2CCCC2)C(=O)c2ccccc2C1=O,-6
NC1=NC(=S)NC(=O)C1C(c1cccnc1)C1C(=O)NC(=S)N=C1N (stereo unspecified),1
Cc1nc(Nc2cccc(C(F)(F)F)c2)nc2c1C(=O)CCC2,10
Cc1ccc(N2NC(=O)/C(=C/c3cc(Cl)ccc3O)C2=O)cc1C,13
COc1cc(CNC(C)C)ccc1OCc1ccc(F)cc1,4
O=[N+]([O-])c1cccc(C2N(Cc3ccccc3)CCN2Cc2ccccc2)c1,0
Cn1nccc1C(=O)C#Cc1ccccc1,62*
SMILES,RBX1-CUL1 inh
Cc1cccc(N2C(=O)/C(=C/c3cc(C)n(-c4sc5c(c4C(=O)Nc4ccccc4)CCCC5)c3C)C(=O)NC2=S)c1,4
COc1cc(/C=C2\C(=O)N(c3ccc(C)cc3)N=C2C)ccc1OCC(=O)Nc1ccc(C(=O)O)cc1,-2
CCOc1cc(/C=C2\C(=O)NN(c3ccccc3)C2=O)ccc1OCc1c(F)cccc1Cl,-7
CN(CCC(=O)/C=C/c1cccc(F)c1)CCc1ccc2c(c1)OCO2,50*
Nc1nc(-c2ccccc2)c(Cl)nc1-c1ccccc1,5
CCCCCCCC1=NN2C(=N)/C(=C/c3ccc(-c4cccc(C(=O)O)c4)o3)C(=O)N=C2S1,97*
O=C(NCc1cccnc1)C1CCN(C2CCN(C(=O)c3ccccc3F)CC2)CC1,-2
Cc1nc(CN2CCN(c3nc4nonc4nc3N3CCOCC3)CC2)cs1,14
Fc1ccccc1C1Nc2ccc3ccccc3c2C2C=CCC21 (stereo unspecified),-7
CC1=NN(c2ccccc2)C(=O)C1N=Nc1cc(Cl)ccc1C(F)(F)F (stereo unspecified),-7
CCN=C1CC=CC=C(C(=O)/C=C/c2ccc3c(c2)OCO3)C1=O,4
Cc1c(-c2n[nH]c(=S)n2-c2ccc(Cl)cc2)nnn1-c1ccccc1,-4
C=CCn1c(CNc2ccccc2)nnc1SC(C)C(=O)N/N=C/c1ccc(N(CC)CC)cc1 (stereo unspecified),-2
CCc1cccc(CC)c1N=Cc1ccccc1Br,5
O=C(C=C1SCCS1)/C=C/c1ccco1,5
CN1C(=O)/C(=C\c2ccc(-c3ccccc3C(=O)O)o2)SC1=S,4
CC1CN(Cc2cc(Cl)ccc2O)Cc2ccccc2O1 (stereo unspecified),7
O=C1NN(c2ccc(Cl)c(Cl)c2)C(=O)/C1=C\c1c2ccccc2cc2ccccc12,-1
CC(=O)Nc1ccc(-n2cccc2)cc1,-3
CCOC(=O)C1CCN(C(=O)c2cnc3sc4c(n3c2=O)CCCC4)CC1,-2
CCOC(=O)/C=C/C(=O)n1nc(-c2ccccc2)c2c1C(C(C)C)CCC2C (stereo unspecified),0
CCS(=O)(=O)N(C)c1ccc(C(=O)N2CCN(c3cccc(Cl)c3)CC2)cc1,12
O=C(/C(=C/c1ccccc1)Sc1ccccc1)c1ccc([N+](=O)[O-])o1,3
Cc1ccc(CNC(=O)c2cc(-c3ccc(C)o3)nc3ccccc23)cc1,8
O=C(NC(Cc1ccccc1)c1ccc2c(c1)OCCCO2)c1ccco1 (stereo unspecified),3
CCc1ccc(N2NC(=O)/C(=C/c3ccc(-c4ccccc4F)o3)C2=O)cc1,-1
Cc1[nH]n(-c2ccccc2)c(=O)c1C(C[N+](=O)[O-])c1ccc(Br)cc1 (stereo unspecified),70*
COc1ccc(C(C2C(=O)C=C(C)OC2=O)C2C(=O)C=C(C)OC2=O)cc1 (stereo unspecified),0

# Source: PubChem
